Activity calls are given as the source filed them.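 Rule for the calls, unless noted: active = compounds whose cell count with miR-34 switched on is under 0.7 times the count with it off; inactive = the rest.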
Experiments:
[1] = sensitizers of A549 cells to miR-34 induction, primary screen, imaging, A549 dox-inducible miR-34, nuclei and caspase counts (AID 1347080); details: A549 miR-34 inducible, Hoechst nuclei count, 48 h
[2] = survival rescue of mitochondrial mutant cells in low glucose, primary screen, MELAS cybrids, Rieske KO mouse fibroblasts, CellTiter-Glo (AID 1508586;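 active = mean z-score across replicates of 1.96 or higher in either the MELAS or the Rieske mutant cell line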;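 note: z relative to plate mean and SD of compound and empty wells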)
[3] = test system: Hepatitis C virus NS3 helicase; test: HCV NS3 helicase inhibitors, primary screen, biochemical, fluorescence polarization, LOPAC1280 library (AID 687035; in the data active = inhibition above about 37%); details: Purified HCV NS3 helicase, Cy5-dT15 ssDNA binding fluorescence polarization; stronger effect = higher value; concentration not given here
[4] = Cy5 fluorescence quenching or enhancement artefacts, artefact control for HCV NS3 helicase inhibitor project, biochemical, LOPAC1280 (AID 687037; call rule not given here); details: Cy5-DNA-NS3h complex fluorescence interference counterscreen
[5] = phospholipid biosynthesis inhibitors in animal cells, primary screen, cell-based, LOPAC library, screen 4 (AID 1347384; call rule not given here); details: phospholipid biosynthesis inhibition screen, at 10 µM
[6] = viability rescue of complex I mutant cybrids, primary screen, cell-based, galactose medium, ATP luminescence (AID 1645843;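 active = z-score of at least 1.8 in each of two replicates, scored against plate mean and spread of sample wells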;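 note: positive z means more ATP and so rescue of galactose-driven cybrid death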); details: complex I mutant cybrid cells, 72 h, stronger effect = higher value
[7] = circadian clock period modulators, cell-based, LOPAC library, luminescence reporter (AID 2774; call rule not given here;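 note: values are relative to mean of DMSO wells on each plate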); details: circadian reporter cells, at 7 µM, actives lie on both sides
[8] = stronger effect = lower value, cell number ratio, induced over uninduced
[9] = measured here: relative caspase fold change +Dox/-Dox
[10] = measured here: total cells with miR-34 induction, stronger effect = lower value
[11] = measured here: total cells without miR-34 induction
[12] = MELAS cybrid survival, CellTiter-Glo 48 h, stronger effect = higher value
[13] = Rieske KO mouse fibroblast survival, CellTiter-Glo 72 h

| SMILES | fold change [1, 8] | fold change [1, 9] | cell count [1, 10] | cell count [1, 11] | z-score [2, 12] | z-score [2, 13] | inhibition [3] | fluorescence ratio (interference) [4] | outcome [5] | z-score [6] | period change [7] |
| --- | --- | --- | --- | --- | --- | --- | --- | --- | --- | --- | --- |
| CC(C)CC(NC(=O)CNC(=O)c1cc(Cl)ccc1Cl)B(O)O (centres undefined) | 0.948 (inactive) | 1.44 | 1800 | 1900 | -0.0464 (inactive) | -3.37 |  |  |  |  |  |
| Cc1cc2c(cc1Cl)N(C(=O)Nc1ccc(Oc3cccnc3C)nc1)CC2 | 0.93 (inactive) | 1.1 | 4820 | 5180 |  |  | -2% (inactive) | 0.9 (inactive) | inactive | -1.26 (inactive) |  |
| Cc1nc(Nc2n[nH]c3c2CN(C(=O)NC(CN(C)C)c2ccccc2)C3(C)C)c2sccc2n1 (centres undefined) | 1.06 (inactive) | 0.274 | 1510 | 1420 | 0.106 (inactive) | -7.7 |  |  |  |  |  |
| C=C[C@@]1(C)CC(OC(=O)CSC2C[C@H]3CC[C@@H](C2)N3C)[C@]2(C)C(C)CC[C@]3(CCC(=O)[C@H]32)C(C)C1O (some centres undefined) | 0.984 (inactive) | 1.2 | 7780 | 7910 | 2.23 (active) | 5.36 |  |  |  |  |  |
| COC(=O)C1C(O)CC[C@H]2CN3CCc4c([nH]c5ccccc45)[C@@H]3C[C@H]12 (some centres undefined) | 0.892 (inactive) | 0.762 | 8840 | 9910 | -0.303 (inactive) | 0.721 |  |  |  |  |  |
| O=C1CN(/N=C/c2ccc(-c3ccc([N+](=O)[O-])cc3)o2)C(=O)N1 | 0.852 (inactive) | 0.844 | 3600 | 4220 |  |  |  |  | inactive |  | 0.19 h (inactive) |
| NC(=O)c1noc(C(CCCC2CCCCC2)CC(=O)NO)n1 (centres undefined) | 0.791 (inactive) | 1.15 | 6790 | 8580 | -0.42 (inactive) | -1.85 |  |  |  |  |  |
| COc1cc(F)c(C(C)C)cc1-c1ccc(C(F)(F)F)cc1CN1C(=O)OC(c2cc(C(F)(F)F)cc(C(F)(F)F)c2)C1C (centres undefined) | 0.899 (inactive) | 0.917 | 8290 | 9220 | -0.143 (inactive) | 0.372 |  |  |  |  |  |
| OCC1O[C@H]([S-])[C@@H](O)C(O)[C@@H]1O.[Au+] (some centres undefined) | 0.895 (inactive) | 0.924 | 6430 | 7180 |  |  | 36% (inactive) | 1 (inactive) | inactive | -1.29 (inactive) |  |
| CC(=O)SC1CC2=CC(=O)CC[C@]2(C)[C@@H]2CC[C@@]3(C)[C@@H](CC[C@]34CCC(=O)O4)[C@H]12 (some centres undefined) | 0.898 (inactive) | 0.8 | 7310 | 8140 | -0.198 (inactive) | -0.323 |  |  |  |  |  |
| Cc1cc(Cn2cnc3c2C[C@@H](C(=O)O)N(C(=O)C(c2ccccc2)c2ccccc2)C3)ccc1N | 1.01 (inactive) | 2.03 | 10300 | 10200 |  |  | 0% (inactive) | 1 (inactive) | inactive | 0.405 (inactive) |  |
| CC(=O)OC1C[C@@H]2CC[C@@H]3[C@@H](CC[C@]4(C)C(OC(C)=O)C([N+]5(C)CCCCC5)C[C@@H]34)[C@@]2(C)CC1[N+]1(C)CCCCC1 (some centres undefined) | 0.982 (inactive) | 0.749 | 10400 | 10600 | -0.344 (inactive) | 0.747 |  |  |  |  |  |
| O=C(Nc1ccccc1)N1CCN(c2nc(-c3ccccc3)ns2)CC1 | 1.02 (inactive) | 0.483 | 7250 | 7080 | -0.215 (inactive) | 0.0401 |  |  |  |  |  |
| CC1COC2=C1C(=O)C(=O)c1c2ccc2c1CCCC2(C)C (centres undefined) | 1.09 (inactive) | 0.507 | 2070 | 1890 | -0.382 (inactive) | -0.5 |  |  |  |  |  |
| FC(F)(F)c1ccc(C=Cc2nc(COc3ccc(CCCCn4ccnn4)cc3)co2)cc1 | 0.766 (inactive) | 1.23 | 4190 | 5470 | -0.189 (inactive) | -0.508 |  |  |  |  |  |
| COc1ccc2c(c1)CCC1C2CC[C@@]2(C)C1CC[C@@H]2NCCCCCCN1C(=O)CCC1=O (some centres undefined) | 1.08 (inactive) | 0.876 | 8060 | 7440 |  |  | -3% (inactive) | 1 (inactive) | inactive | -1.29 (inactive) |  |
| O=C(O)C(S)=Cc1c[nH]c2ccc(F)cc12 | 0.952 (inactive) | 0.47 | 7180 | 7550 | -0.325 (inactive) | -0.491 |  |  |  |  |  |
| CCCCc1nc2cc(C=CC(=O)NO)ccc2n1CCN(CC)CC | 1.12 (inactive) | 0.731 | 1070 | 951 | 0.665 (inactive) | -0.474 |  |  |  |  |  |
| C=CC[N+]1(C2C[C@H]3[C@@H]4CC[C@H]5CC(O)C(N6CCOCC6)C[C@]5(C)[C@@H]4CC[C@]3(C)C2OC(C)=O)CCCC1 (some centres undefined) | 0.951 (inactive) | 0.974 | 8100 | 8520 | -0.403 (inactive) | 0.424 |  |  |  |  |  |
| CN(CC[C@@H](Oc1ccc(C(F)(F)F)cc1)c1ccccc1)CC(=O)O | 1.05 (inactive) | 2.04 | 10800 | 10300 |  |  | -2% (inactive) | 0.9 (inactive) | inactive | 0.395 (inactive) |  |
| Cn1ncc(S(=O)(=O)Cc2ccccc2)c(Br)c1=O | 1.14 (inactive) | 1.46 | 2510 | 2200 |  |  | -3% (inactive) | 0.9 (inactive) | inactive | -1.24 (inactive) |  |

| SMILES | fold change [1, 8] | fold change [1, 9] | cell count [1, 10] | cell count [1, 11] | z-score [2, 12] | z-score [2, 13] | inhibition [3] | fluorescence ratio (interference) [4] | outcome [5] | z-score [6] | period change [7] |
| --- | --- | --- | --- | --- | --- | --- | --- | --- | --- | --- | --- |
| CCOC(=O)C1=C(C)NC(C)=C(C(=O)OCC)C1c1c(F)c(F)c(F)c(F)c1F | 1.11 (inactive) | 0.622 | 5220 | 4680 |  |  | -5% (inactive) | 0.9 (inactive) | inactive | -0.415 (inactive) |  |
| c1ccc2c(c1)CC(N1CCN(c3cccc4c3OCCO4)CC1)C2 | 1.01 (inactive) | 1.01 | 8000 | 7890 |  |  | -2% (inactive) | 1 (inactive) | inactive | 0.255 (inactive) |  |
| CCN1CCN(C(=O)NC(C(=O)NC2C(=O)N3C(C(=O)O)=C(CSc4nnnn4C)CS[C@H]23)c2ccc(O)cc2)C(=O)C1=O (some centres undefined) | 0.907 (inactive) | 0.724 | 7730 | 8520 | 0.121 (inactive) | 0.0185 |  |  |  |  |  |
| COCC(NC(=O)c1cnc(C)s1)C(=O)NC(COC)C(=O)NC(Cc1ccccc1)C(=O)C1(C)CO1 (centres undefined) | 0.898 (inactive) | 1.09 | 714 | 796 | 0.992 (inactive) | -0.399 |  |  |  |  |  |
| C=CCNC1=C2CC(C)CC(OC)C(O)C(C)C=C(C)C(OC(N)=O)C(OC)C=CC=C(C)C(=O)NC(=CC1=O)C2=O (centres undefined) | 1.02 (inactive) | 1.05 | 1870 | 1820 | 1.58 (inactive) | -0.477 |  |  |  |  |  |
| CCN1CCN(Cc2ccc(-c3cc4c(NC(C)c5ccccc5)ncnc4[nH]3)cc2)CC1 (centres undefined) | 1.04 (inactive) | 0.932 | 3430 | 3280 | -0.0772 (inactive) | 0.518 |  |  |  |  |  |
| Cc1[nH]c(C=C2C(=O)Nc3ccc(S(=O)(=O)Cc4c(Cl)cccc4Cl)cc32)c(C)c1C(=O)N1CCCC1CN1CCCC1 (centres undefined) | 0.833 (inactive) | 1.46 | 4270 | 5130 | -0.699 (inactive) | 0.101 |  |  |  |  |  |
| CCOc1ccc2ccccc2c1C(=O)NC1C(=O)N2C(C(=O)O)C(C)(C)S[C@H]12 (some centres undefined) | 1.19 (inactive) | 0.989 | 8800 | 7400 | -0.279 (inactive) | -0.179 |  |  |  |  |  |
| N[C@H](CCCP(=O)(O)O)C(=O)O | 0.903 (inactive) | 1.61 | 9420 | 10400 |  |  | -1% (inactive) | 1.1 (inactive) | inactive | 0.08 (inactive) |  |
| COc1cc(C(O)CO)ccc1O (centres undefined) | 0.99 (inactive) | 1.37 | 9940 | 10000 |  |  | -1% (inactive) | 1 (inactive) | inactive | 0.42 (inactive) |  |
| O=C(C=Cc1ccc(O)c(O)c1)OC1C[C@@](O)(C(=O)O)CC(O)C1O (some centres undefined) | 0.936 (inactive) | 0.802 | 8020 | 8570 | -0.38 (inactive) | -0.0852 |  |  |  |  |  |
| CCN1CCN(C(=O)NC(C(=O)NC2C(=O)N3C2SC(C)(C)C3C(=O)O)c2ccccc2)C(=O)C1=O (centres undefined) | 0.885 (inactive) | 1.67 | 8860 | 10000 | -0.177 (inactive) | -0.164 |  |  |  |  |  |
| O=C1C(Cl)=C(N2CCOCC2)C(=O)N1c1ccc(Cl)c(Cl)c1 | 0.939 (inactive) | 0.753 | 7840 | 8360 | -0.367 (inactive) | -0.893 |  |  |  |  |  |
| OCC1OC(O[C@]2(CCl)OC(CCl)C(O)C2O)C(O)C(O)C1Cl (some centres undefined) | 0.895 (inactive) | 0.674 | 8040 | 8990 | -0.278 (inactive) | -0.16 |  |  |  |  |  |
| C[C@]12C=CC(=O)C=C1CC[C@H]1[C@@H]3CC(O)[C@@](O)(C(=O)CO)[C@@]3(C)CC(O)[C@]12F (some centres undefined) | 0.898 (inactive) | 0.627 | 5780 | 6430 | 0.159 (inactive) | -0.119 |  |  |  |  |  |
| O=c1ccc2c(OCCCCc3ccccc3)c3ccoc3cc2o1 | 1.08 (inactive) | 1.92 | 8160 | 7580 |  |  | 0% (inactive) | 1 (inactive) | inactive | -0.515 (inactive) |  |
| C[C@]12CCC(=O)C=C1[C@@H]1C[C@@H]1[C@H]1[C@@H]3[C@@H]4C[C@@H]4[C@]4(CCC(=O)O4)[C@@]3(C)CC[C@H]12 | 0.956 (inactive) | 0.848 | 6880 | 7200 | -0.459 (inactive) | 0.378 |  |  |  |  |  |
| CN1CCc2nc(C(=O)NC3CC(C(=O)N(C)C)CCC3NC(=O)C(=O)Nc3ccc(Cl)cn3)sc2C1 (centres undefined) | 0.965 (inactive) | 0.478 | 8860 | 9180 | -0.402 (inactive) | -0.373 |  |  |  |  |  |
| Cc1[nH]c2ccccc2c1C1=C(NCCc2ccc(F)cc2)C(=O)N(C)C1=O | 0.916 (inactive) | 0.466 | 2210 | 2410 | -0.365 (inactive) | 1.08 |  |  |  |  |  |
| COc1cc(C(C)=O)ccc1O | 0.901 (inactive) | 0.815 | 7660 | 8500 | -0.427 (inactive) | -0.0762 |  |  |  |  |  |
| OC(CC1c2ccccc2-c2cncn21)C1CCCCC1 (centres undefined) | 0.992 (inactive) | 0.351 | 8340 | 8410 | -0.436 (inactive) | -0.0844 |  |  |  |  |  |
